Among the data in publication PMC7819943, “Rice protein-binding microarrays: a tool to detect cis-acting elements near promoter regions in rice” are binding signal values, retold here.

The full ranking holds about 68,000 sequences; the median of “fluorescence intensity (a.u.)” is about 9,100, and the highest 2% start at about 16,000. Shown is part of a subset that was picked to be rich in the highest values.

The test deals with OsWRKY34 (Oryza sativa, UniProt Q0JBA9 1-250). Description: protein-binding microarray (RPBM); PBS, 2% BSA, 51.3 ng/ul salmon testes DNA, 50 uM zinc acetate, 200 nM TF, 25 C, 1 h; high values mean tight binding. To be noted: protein: recombinant; tags: N-terminal polyhistidine and DsRed monomer fusion (pET32a); label: CyDye5-dUTP incorporated in the synthesized complementary strand; 3' TTTTT single-stranded linker to array surface; dsDNA, one strand shown. The essentials: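 Per-feature fluorescence intensity (arbitrary units), read on an Axon 4000B scanner, is the binding signal. Transcription factors carrying an N-terminal polyhistidine tag and DsRed fusion were expressed in E. coli BL21-CodonPlus and purified on Ni–NTA. A custom Agilent array, made double-stranded by primer extension with Cy5-dUTP and blocked with 2% BSA, was incubated with 200 nM protein in PBS, 2% BSA, salmon testes DNA and 50 µM zinc acetate at 25 °C for 1 h and then washed.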
Chain of OsWRKY34 (Q0JBA9 entry or part of it): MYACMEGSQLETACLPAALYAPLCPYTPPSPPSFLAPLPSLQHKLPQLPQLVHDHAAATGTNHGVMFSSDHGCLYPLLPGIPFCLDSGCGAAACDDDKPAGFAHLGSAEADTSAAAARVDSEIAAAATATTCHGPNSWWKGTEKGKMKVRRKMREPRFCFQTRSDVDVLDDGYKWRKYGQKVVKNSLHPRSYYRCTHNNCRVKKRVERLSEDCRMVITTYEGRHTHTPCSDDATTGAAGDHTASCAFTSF
Consider “TCCTCTACTGGTTCTACGTCTTCTCATAATCAACCCAAATCGGAGTCACCTAGTGCAG”, for which the binding signal was 11700 fluorescence intensity (a.u.).

As for “CGGTTTCGTTTGAGATTTTTTTTTGGTGGTTTTGATTTCGCGGAGTCACCTAGTGCAG”, the binding signal is 8640 fluorescence intensity (a.u.).

As for “GCCACGAGTTCCACGGCCGCGGCGTCGTCGTCGTCGTCGTCGGAGTCACCTAGTGCAG”, the binding signal is 8090 fluorescence intensity (a.u.).

Regarding “GCATTTCCAGGCCCACGGAAGCCACGCTTCTTCTCCAGCGCGGAGTCACCTAGTGCAG”, the binding signal was 8060 fluorescence intensity (a.u.).

For the sequence “GCAGTCGGTTCGCGTTTGTTTTTTTTCTTTCTTTCTTTTTCGGAGTCACCTAGTGCAG”, the binding signal was 18400 fluorescence intensity (a.u.).

For “CTGGGGTTAGTTCTATGGATATTTGCTACTCCTGTTGATACGGAGTCACCTAGTGCAG”, the binding signal is 8220 fluorescence intensity (a.u.).

As to “GACGCTGTTGACTTTTTCTCACATGTTTGACCATTCGTCTCGGAGTCACCTAGTGCAG”, the binding signal is 28900 fluorescence intensity (a.u.).

As for “ACATCAACACACCATCACTCGCACAAAACACACTAATAAACGGAGTCACCTAGTGCAG”, the binding signal was 8440 fluorescence intensity (a.u.).

With “CCACCGGCGGGCCCCACCATCTTGACTCCTCTCTGTGATCCGGAGTCACCTAGTGCAG”, the binding signal is 8610 fluorescence intensity (a.u.).

Turning to “TATTTCTATATGGACTTTGTTTTTTCTTTTTCTTCTTTTTCGGAGTCACCTAGTGCAG”, the binding signal was 13100 fluorescence intensity (a.u.).

Regarding “TTTTCTCACCACTCTCTCTTTCGTGTTCTCTCTCTCTTGTCGGAGTCACCTAGTGCAG”, the binding signal was 12500 fluorescence intensity (a.u.).

“GGGTGGGTTGATTTGATAGACTTCTTTTGCTTTTGATAAACGGAGTCACCTAGTGCAG”: the binding signal is 29100 fluorescence intensity (a.u.).

Turning to “TCCTTCTGTCACCATTCGATTCCCAAACTCTCGCCGCCGCCGGAGTCACCTAGTGCAG”, the binding signal is 9140 fluorescence intensity (a.u.).

On to “CCATTGACTTTTTGTCCAACGTTTGACCATTCGTCTTATTCGGAGTCACCTAGTGCAG”, for which the binding signal was 17000 fluorescence intensity (a.u.).

Take “GTGGGTGGGATCCAGGAAGATTTTAAGCTGACTGCTGCGGCGGAGTCACCTAGTGCAG”: the binding signal is 8510 fluorescence intensity (a.u.).

Consider “TCCATGCCATCTGCTGAACAGACCCATGCATCCTTCAACTCGGAGTCACCTAGTGCAG”, for which the binding signal was 8920 fluorescence intensity (a.u.).

As for “TTACTCTACTCATTTAGCTTTTGGTTGGTTGGTTCCCTTCCGGAGTCACCTAGTGCAG”, the binding signal was 14400 fluorescence intensity (a.u.).

For “TTCTTGGGGCTGGAGAGGGTGGGGATGGTGGTGCGGATGCCGGAGTCACCTAGTGCAG”, the binding signal is 15000 fluorescence intensity (a.u.).

Take “TCTCTCGCCGATTCCGCCACCGCCGCCGCGCCGCGCCTCGCGGAGTCACCTAGTGCAG”: the binding signal was 9420 fluorescence intensity (a.u.).

On to “ATTTTCTTTAAGAGATGTTCTTGTCTGTTGTCAGGTTTGTCGGAGTCACCTAGTGCAG”, for which the binding signal is 9670 fluorescence intensity (a.u.).

For the sequence “GCTTTGAACACTCATCTCCTCACCGTGTTTGTTAGAGCTCCGGAGTCACCTAGTGCAG”, the binding signal was 11200 fluorescence intensity (a.u.).

For “AGAGGAGGAGAGTGGTGGTGGTGCGAGAGGGAGGGAGATGCGGAGTCACCTAGTGCAG”, the binding signal is 9230 fluorescence intensity (a.u.).

Take “ATGGCTCGGTGGTGCACTATTTTTTTTTTAACTTAATTTGCGGAGTCACCTAGTGCAG”: the binding signal was 12100 fluorescence intensity (a.u.).

In the case of “CTTTGCTCACTCTTTCTTTTCTCTTCAGGTCTCCATTCTTCGGAGTCACCTAGTGCAG”, the binding signal was 12200 fluorescence intensity (a.u.).

Regarding “TTGGTTAGTTGCCACTCTCTCTCGCCGTGACCCTTTTTTACGGAGTCACCTAGTGCAG”, the binding signal is 20600 fluorescence intensity (a.u.).

For the sequence “GTTTTACTAGTGAATTTTCTTTTCTTTGCTTCGTTTAATGCGGAGTCACCTAGTGCAG”, the binding signal is 8930 fluorescence intensity (a.u.).

For the sequence “ACGACGACGACGACGACGCAACCCCGCGGCGCGCGCCGGCCGGAGTCACCTAGTGCAG”, the binding signal is 8430 fluorescence intensity (a.u.).

“AAACAGGTCACTACTATCCTCCATATATATATATTTTAGACGGAGTCACCTAGTGCAG”: the binding signal was 9110 fluorescence intensity (a.u.).

For the sequence “CTAATGGTTCTGATCGCCGTGCCTAACCCTAGCCCCATATCGGAGTCACCTAGTGCAG”, the binding signal is 8400 fluorescence intensity (a.u.).

Consider “TCTACAAACTTGGTCAAACTTAAAACAGTTTGACTTTGACCGGAGTCACCTAGTGCAG”, for which the binding signal was 14600 fluorescence intensity (a.u.).

For “ACTTTATTACACACATAAACTTTCAACTTTACCGTCACATCGGAGTCACCTAGTGCAG”, the binding signal is 9420 fluorescence intensity (a.u.).

For the sequence “CGTAGGCCACGCCACCTCACCCTGTTGACCGAGTCAAACCCGGAGTCACCTAGTGCAG”, the binding signal is 11900 fluorescence intensity (a.u.).

For the sequence “AAAATAGGCCAATAGGGTGTTGAGAGAAAAGGAGATATATCGGAGTCACCTAGTGCAG”, the binding signal is 17500 fluorescence intensity (a.u.).

For “AAAATGTTGTTTTTTTCTTCACTTTTGTTTTCCTTTTTTTCGGAGTCACCTAGTGCAG”, the binding signal is 9300 fluorescence intensity (a.u.).

For “CATATGTTTACACCCAAATTTGGCACCTAGGATTAAAATACGGAGTCACCTAGTGCAG”, the binding signal is 8350 fluorescence intensity (a.u.).

Consider “GGCTGCTTCAGGGGCGTGGGAGAGGTTTGGGGTTGGTTCACGGAGTCACCTAGTGCAG”, for which the binding signal is 16000 fluorescence intensity (a.u.).

On to “TCCCCATCTCCGCCGCAGCCCTCGTCGTCGTCCTCGTCCTCGGAGTCACCTAGTGCAG”, for which the binding signal was 18900 fluorescence intensity (a.u.).

Consider “CTTTTCCTGCTTGGTTCGTTACTCCTGTTTAATTATTATTCGGAGTCACCTAGTGCAG”, for which the binding signal was 14600 fluorescence intensity (a.u.).

With “TCTCTCTCTCGTCGTCTCGCGTCTCTTCTCTCAACCGCGACGGAGTCACCTAGTGCAG”, the binding signal was 13800 fluorescence intensity (a.u.).

For the sequence “TCATTTGATTTATTGTTAAATATATTTTTATGTATACATACGGAGTCACCTAGTGCAG”, the binding signal was 8550 fluorescence intensity (a.u.).

For the sequence “GTGGGGTTGGAGGAGGGAGGGAGCTAGCTATAGTTGCTAGCGGAGTCACCTAGTGCAG”, the binding signal was 9980 fluorescence intensity (a.u.).

In the case of “GAGATAGATGGGCCTGAAATGCGCCGATGGTCAGGCCTGCCGGAGTCACCTAGTGCAG”, the binding signal was 8190 fluorescence intensity (a.u.).
